SMILES strings stand for the structures. The whole screen tested about 580,000 compounds, of which about 6,100 (1.1%) were called active. A call without a number means that no potency is given here. Another 15% or so got no clear call; they are omitted. The full list was thinned out, with actives kept by preference. Values without a mark were called inactive. Calls come from the whole dose curve; as a rule, active = well fitted inhibition curve with a large enough effect; inconclusive = small, poorly fitted or top-dose-only effect, or another doubt; inactive = no such curve, though single readings can be large or run the other way.
Potency is the fitted concentration of half-maximal effect.

Chain of Polyunsaturated fatty acid lipoxygenase ALOX12 (Homo sapiens) (P18054 whole entry, looked up): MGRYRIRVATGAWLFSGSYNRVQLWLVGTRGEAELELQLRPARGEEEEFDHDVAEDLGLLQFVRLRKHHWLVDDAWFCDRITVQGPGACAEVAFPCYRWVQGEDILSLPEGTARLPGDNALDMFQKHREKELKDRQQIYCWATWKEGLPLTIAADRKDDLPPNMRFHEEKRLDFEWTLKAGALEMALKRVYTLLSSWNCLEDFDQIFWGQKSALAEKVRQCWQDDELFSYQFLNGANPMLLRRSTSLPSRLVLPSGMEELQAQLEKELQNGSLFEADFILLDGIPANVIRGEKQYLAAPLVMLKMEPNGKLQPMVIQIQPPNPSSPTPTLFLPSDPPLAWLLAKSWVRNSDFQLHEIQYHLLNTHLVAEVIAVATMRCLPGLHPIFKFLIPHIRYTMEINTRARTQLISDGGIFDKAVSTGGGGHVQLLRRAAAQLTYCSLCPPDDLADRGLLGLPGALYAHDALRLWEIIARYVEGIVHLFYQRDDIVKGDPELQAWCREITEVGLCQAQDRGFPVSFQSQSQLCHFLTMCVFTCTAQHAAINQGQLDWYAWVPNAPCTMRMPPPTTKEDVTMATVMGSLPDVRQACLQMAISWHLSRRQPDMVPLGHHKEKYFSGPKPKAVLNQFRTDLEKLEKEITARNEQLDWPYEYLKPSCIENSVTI

The experiment concerns the target Polyunsaturated fatty acid lipoxygenase ALOX12 (Homo sapiens) (UniProt P18054). The experiment can be described thus: Primary qHTS assay for inhibitors of human arachidonate 12S-lipoxygenase (ALOX12): Round 2. The note with it: purified 12hLO, xylenol orange hydroperoxide absorbance; series mostly up to 108 µM. The essentials: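 Purified human 12hLO (150 nM final) in 25 mM Hepes, 0.01% Triton X-100, pH 7.0 was preincubated 15 min at room temperature with compound. Then 40 uM arachidonic acid was added, 30 min. Hydroperoxide was read by Fe-XO absorbance ratio 573/405 nm.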
`CCNc1nc(C(F)(F)F)c(C(=O)OCC)s1`: the Potency entry was “inactive”.
Same read-out and setting: the value for `Cc1ccc(C(CNC(=O)c2cc3ccccc3oc2=O)N(C)C)o1` (stereo not given) was “inactive”; that for `COc1ccc(CN(C(=O)CSc2nnc(-c3ccc(OC)c(OC)c3)o2)c2ccc(F)cc2)cc1` was “inactive”.
`CCN(c1ccc(Cl)cc1)S(=O)(=O)c1nnc(NC(=O)c2ccco2)s1`: the Potency result is “inactive”.
On the same count and under the same terms, the value for `NC1=C([N+](=O)[O-])C(c2ccccc2)C2=C(CCCC2=O)O1` (stereo not given) was “inactive”; that for `CCN1/C(=C\c2ccc3ccccc3[n+]2CC)Sc2cc(C)ccc21` was 35.5 µM (active).
With `Cc1ccc(Cn2c(N3CCC(C(N)=O)CC3)nc3c2c(=O)n(C)c(=O)n3C)cc1`, the Potency entry was “inactive”.
The same measure, in the same setting: under `COc1ccc(CC(=O)N2CC3ON=C(c4c(F)cccc4Cl)C3C2)cc1OC` (stereo not given) stands “inactive”; under `O=C(NCCc1ccc(Cl)cc1)C1CCCN1C(=O)NCc1ccccc1` (stereo not given), “inactive”.
Still for that read-out and setting: under `CCCCOCCCNC(=O)c1cccc(C#N)c1` stands “inactive”; under `CCOc1ccc(CNC(=O)c2ncoc2-c2cccs2)cc1OC`, “inactive”; under `Cc1nn(CCc2nc(-c3ccccc3F)cs2)c2[nH]c(=O)cc(C(F)(F)F)c12`, 7.08 µM (active).
On the same count and under the same terms, the value for `O=C(CSc1nnc(-c2ccc(Cl)cc2)o1)N1CCC(c2ccccc2)=N1` was “inactive”; that for `O=C(Nc1cccc(Cl)c1)c1csnn1` was “inactive”.
In the case of `CCCCCC1CCC(C(=O)Oc2ccc(C#N)cc2)CC1` (stereo not given), the Potency entry is “inactive”.
Turning to `CCN1C(=O)[C@H]2[C@@H](c3ccccc3)N[C@]3(CCCN(Cc4ccc(C)cc4)C3=O)[C@H]2C1=O`, the Potency was 4.47 µM (active).
On to `O=c1[nH]c(CCl)nc2cc(-c3ccc(Cl)cc3)sc12`, for which the Potency entry is “inactive”.
On to `CCC1(CC)Cc2ccccc2-c2nc(CCl)[nH]c(=O)c21`, for which the Potency was 7.08 µM (active).
Regarding `COc1cccc(CN2CCCN(Cc3ccncc3)C(c3ccccc3)CC(=O)NCC2)c1OC` (stereo not given), the Potency entry was “inactive”.
As for `CC(C)(CNC(=O)c1ccccc1)CNC(=O)c1ccccc1`, the Potency entry was “inactive”.
With `CCCOc1ccc(/C(O)=C2/C(=O)C(=O)N(CCN(C)C)C2c2ccc(OC)c(OC)c2)cc1` (stereo not given), the Potency result is “inactive”.
Take `Cn1c(=O)n(C)c2cc(SCc3ccco3)c(NC(=O)c3ccc(C(C)(C)C)cc3)cc21`: the Potency is 8.91 µM (active).
Consider `N#Cc1ccc(C(C(=O)NCc2ccccc2)n2c(=O)c(-c3ccco3)nc3ccccc32)cc1` (stereo not given), for which the Potency was 17.8 µM (active).
On the same count and under the same terms, under `Cc1ccc(CN2CCN(C(=O)CCC[C@H]3NC[C@@H]4C[C@H]3CN(Cc3ccccc3)C4)CC2)cc1` stands “inactive”; under `CNC(NC(=O)c1ccc(C)cc1)C(Cl)(Cl)Cl` (stereo not given), “inactive”.
With `Cc1cccc(OCC(O)CNC23CC4CC(CC(C4)C2)C3)c1` (stereo not given), the Potency result is “inactive”.
The same measure, in the same setting: under `COc1ccccc1Oc1coc2cc(OCc3ccc(Cl)cc3)ccc2c1=O` stands “inactive”; under `CCN1C(=O)[C@H]2[C@@H](c3ccc(-c4ccc(F)cc4)cc3)N[C@@](Cc3ccccc3)(C(=O)OC)[C@H]2C1=O`, “inactive”.
For `Cc1cc2nc(-c3ccc(NC(=O)c4cc5ccccc5o4)cc3)oc2cc1C`, the Potency result was “inactive”.
Same read-out and setting: the value for `O=C(COC(=O)/C=C/c1ccc(Cl)cc1)NC1CCS(=O)(=O)C1` (stereo not given) was “inactive”; that for `CNC(=O)CNC(=O)c1n[nH]c(=O)c2ccccc12` was “inactive”; that for `COc1ccc(C(=O)CSc2nnc(NC(=O)C3CC(=O)N(c4cccc(OC)c4)C3)s2)cc1` (stereo not given) was “inactive”.
Turning to `O=C(NC1CCS(=O)(=O)C1)c1cc2sccc2n1Cc1ccccc1` (stereo not given), the Potency result is “inactive”.
Turning to `CCOC(=O)c1ccc(NC(=O)N2Cc3[nH]cnc3C[C@H]2c2nc(-c3ccc(Cl)cc3)no2)cc1`, the Potency result is “inactive”.
On the same count and under the same terms, under `Cc1oc(-c2ccccc2)nc1Cn1ncc2ccccc2c1=O` stands “inactive”; under `OC(CNCCc1ccc(Cl)cc1Cl)COc1ccccc1` (stereo not given), 12.6 µM (active).
The same measure, in the same setting: under `CC(=O)c1ccccc1NCC(=O)NCC(F)(F)F` stands “inactive”.
Same read-out and setting: under `Cc1cccc(NC(=O)CN2CC3CC(C2)[C@H]2CCCC(=O)N2C3)c1` (stereo not given in full) stands “inactive”; under `Cc1ccc(-c2noc([C@@H]3Cc4nc[nH]c4CN3C(=O)Nc3ccccc3)n2)cc1`, “inactive”.
As for `Cn1cc(-c2cnc3n[nH]c(-c4ccccc4)c3n2)cn1`, the Potency result was “inactive”.
Same read-out and setting: the value for `O=C(CSc1ncccn1)N1CCCC1` was “inactive”; that for `N#CC1(Nc2ccc3c4c(cccc24)CC3)CCCCC1` was 31.6 µM (active); that for `CN(C)C(=O)c1cccnc1OC1CCN(C(=O)Nc2cc(F)cc(F)c2)C1` (stereo not given) was “inactive”.
`Cc1ccc(-c2csc(Nc3ccccc3)n2)c(C)c1`: the Potency entry was “inactive”.
Same read-out and setting: the value for `Cc1cc2nc(-c3ccccc3)c(-c3ccccc3)nc2cc1C` was “inactive”; that for `CCCNC(=O)NNC(=O)c1cn(C)c2ccccc12` was “inactive”.
Still for that read-out and setting: under `CN(CC(=O)Nc1ccc(N2CCOCC2)cc1)CC(=O)Nc1ccccc1[N+](=O)[O-]` stands “inactive”; under `CSc1nc(-c2cccs2)cc(C(F)(F)F)n1`, “inactive”.
On the same count and under the same terms, the value for `CCc1n[nH]c(=S)n1/N=C/c1c[nH]c2ccc(Br)cc12` was 15.8 µM (active); that for `COc1cccc(CNC(=O)Cn2c(=O)oc3cc(S(=O)(=O)N4CCCCC4)ccc32)c1` was “inactive”.
As for `Cc1cccc(NC(=O)c2ccccc2NC(=O)CN2CCN(S(=O)(=O)c3cccs3)CC2)c1`, the Potency entry was “inactive”.
`O=C(NC(=O)c1ccccc1N1CCCCC1)Nc1ccc(Br)cc1`: the Potency entry is “inactive”.
Regarding `CC(=O)N1CCc2nc(C3CC3)nc(-c3ccc(Cl)cc3)c2C1`, the Potency result was “inactive”.
The same measure, in the same setting: under `COC(=O)c1ccc2c(c1)nc1n2[C@@H](CNCc2cccc(OC)n2)COC1` stands “inactive”; under `CCCCCCC(C)NC(=O)COC(=O)c1n[nH]c(=O)c2ccccc12` (stereo not given), “inactive”.
On the same count and under the same terms, under `O=C(c1ccc(F)c(F)c1)N1CCC([C@@H]2CNC[C@H]2CO)CC1` stands “inactive”; under `Cc1ccc(C(=O)Nc2cnc3ccccc3c2)cc1[N+](=O)[O-]`, “inactive”.
Same read-out and setting: the value for `Cc1cccc(NC(c2cccc(F)c2)c2ccc3ccc(C)nc3c2O)n1` (stereo not given) was 25.1 µM (active); that for `CCC(=O)Nc1cccc(C(=O)OCc2cc(=O)n3nc(CC)sc3n2)c1` was “inactive”.
With `CC(Oc1cccc(Cl)c1)C(=O)Nc1ccc(S(=O)(=O)Nc2ncccn2)cc1` (stereo not given), the Potency result is “inactive”.
For the molecule `CC(C)CC(N=C1NC(C)(C)Cc2ccccc21)C(=O)O` (stereo not given), the Potency entry is “inactive”.
As for `CCCc1cc(=O)oc2c(C)c(OCC(=O)c3ccc(-c4ccccc4)cc3)ccc12`, the Potency result was “inactive”.
Consider `COC(=O)CNC(=O)c1cccc(C(F)(F)F)c1`, for which the Potency entry was “inactive”.
The same measure, in the same setting: under `CCN1CCC(O)(/C=C/c2ccc(C)cc2)C(C(=O)/C=C/c2ccc(C)cc2)C1` (stereo not given) stands 50.1 µM (active); under `O=C1Cc2cc(-c3csc(Nc4ccc(F)cc4)n3)ccc2N1`, “inactive”.
As for `COc1ccc(CCC(=O)N2CCCCCCNC(=O)[C@@H]3CCCC[C@@H]32)cc1`, the Potency entry was “inactive”.
The same measure, in the same setting: the value for `CCOC(=O)C1Cn2c(nc3c(c2=O)C(C)(CC)Cc2ccccc2-3)S1` (stereo not given) was “inactive”; that for `CCc1ccc(CN(C)C(=O)Cn2cnc3c2c(=O)n(C)c(=O)n3C)cc1` was “inactive”; that for `FC(F)(F)c1cccc(N/N=C/c2ccccc2)c1` was 3.55 µM (active).
With `CCc1nc2nc3c(cn2n1)C(=O)CC(c1ccc(Cl)cc1)C3` (stereo not given), the Potency entry is “inactive”.
For `CC(C)c1ccc(OCC(=O)Nc2ccc(C(=O)N(C)C)cc2)cc1`, the Potency entry is “inactive”.
For `Cc1cc(C)c(NS(=O)(=O)c2ccc(S(=O)(=O)N3CCCC3)cc2)c(C(=O)O)c1`, the Potency is 39.8 µM (active).
On to `Fc1ccc(OC2CN(Cc3cccnc3)C2)c(F)c1`, for which the activity change, negative = inhibition was 10.3% [at 12.5 µM].
With `CN(Cc1ccon1)C(=O)c1coc(COc2ccc(F)cc2Cl)n1`, the Potency entry is “inactive”.
Still for that read-out and setting: under `CC(C)(C)NC(=O)C(CCc1ccccc1)n1c(=O)c(-c2ccccc2)nc2ccccc21` (stereo not given) stands “inactive”; under `CC(=O)C(=Cc1ccc(-c2cccc([N+](=O)[O-])c2)o1)C(C)=O`, 0.631 µM (active).
Same read-out and setting: the value for `COc1ccc2cc(C(=O)C3CCCN(C(=O)c4sc(C)nc4C)C3)ccc2c1` (stereo not given) was “inactive”; that for `O=C(Oc1ccc2cc(-c3ccccc3)c(=O)oc2c1)N1CCOCC1` was “inactive”; that for `N#Cc1nc(-c2ccc(S(=O)(=O)N3CCOCC3)cc2)oc1NCCN1CCOCC1` was “inactive”.
For the molecule `O=C(N/N=C/C=C/c1ccccc1)C1CC1(c1ccccc1)c1ccccc1` (stereo not given), the Potency entry is “inactive”.
In the case of `COc1cc(/C=N/Nc2ccc(C)cc2)cc(Br)c1O`, the Potency was 10 µM (active).
The same measure, in the same setting: under `COc1ccc(Cl)cc1C(=O)OCCOc1ccccc1F` stands “inactive”; under `O=C(NCCc1cccnc1)c1cccc(Cl)c1Cl`, “inactive”.
The same measure, in the same setting: the value for `N#Cc1cccc(CN2CCC(c3ccnn3CCO)CC2)c1` was “inactive”.
In the case of `O=C(NCC1CCCCO1)C1(Oc2ccc(Cl)cc2)CCNCC1` (stereo not given), the Potency entry is “inactive”.
On the same count and under the same terms, under `COCCNC(=O)COc1ccc2c(C)c(Cc3ccccc3)c(=O)oc2c1C` stands “inactive”.
As to `NCC(=O)N1CCCC2(Cc3ccccc3CN2C(=O)c2cccc(Cl)c2)C1` (stereo not given), the Potency result was “inactive”.
The same measure, in the same setting: the value for `Cc1ccc(C(=O)N2CCC(c3n[nH]c(=O)n3-c3ccccc3)CC2)cc1F` was 28.2 µM (active); that for `O=C(Nc1cccnc1)[C@@H]1C[C@@H](c2ccc(F)cc2)N([S+](=O)([O-])c2ccccc2)C1` was “inactive”; that for `CCCCc1ccc(C(=O)Cn2nnc(-c3cccc(F)c3)n2)cc1` was “inactive”.
In the case of `COCCN1C(=O)C(=O)/C(=C(/O)c2ccc(S(=O)(=O)N3CCOCC3)cc2)C1c1ccc(OC)c(OC)c1` (stereo not given), the Potency result was “inactive”.
For the molecule `COC(=O)c1cc(C)nc2c1c(=O)n(Cc1cccc(Cl)c1)c(=O)n2-c1ccccc1`, the Potency result is “inactive”.
Take `Cc1oc(-c2ccc(OC(C)C)cc2)nc1CSc1nc2c(c(=O)[nH]1)CCC2`: the Potency entry is “inactive”.
Turning to `COc1ccc(OC)c(NC(=O)c2nc3ccccc3nc2N2CCCC2)c1`, the Potency entry was “inactive”.
Turning to `CC(=O)Oc1ccc(N(C(C)=O)S(=O)(=O)c2ccc3ccccc3c2)cc1Br`, the Potency result was “inactive”.
For the molecule `CC(C)NC(=O)N1Cc2[nH]cnc2C[C@H]1c1nc(-c2ccc(Cl)cc2)no1`, the Potency was 14.1 µM (active).
On the same count and under the same terms, under `O=C(Cn1c(=O)n(CCc2ccccc2)c(=O)c2sccc21)c1ccc(Cl)cc1` stands 22.4 µM (active); under `CSc1ccc(C(=O)N2CCC(n3nccc3NC(=O)CC(C)C)CC2)cc1`, “inactive”.
As to `N#Cc1ccc(-c2cccs2)nc1SCc1ccc(Br)cc1`, the Potency result was “inactive”.
The same measure, in the same setting: the value for `O=C(Nc1ccc2c(c1)OCO2)c1cc(=O)c(OCc2ccccc2F)co1` was “inactive”; that for `S=C(NN=Cc1ccccn1)Nc1ccccn1` was 39.8 µM (active).
Take `Cc1ccc(CN2CCN(c3nc4ccccc4o3)CC2CCO)cc1` (stereo not given): the Potency result is “inactive”.
`Cc1ccc(C2C3=C(CC(C)(C)CC3=O)Nc3nc(SCCC(C)C)[nH]c(=O)c32)s1` (stereo not given): the Potency result is “inactive”.
On the same count and under the same terms, under `CCCCCCCCCOc1ccc(C(=O)c2ccccc2)cc1` stands “inactive”; under `CCOc1ccc(N2CC(NC(=O)CC(C)(C)C)CC2=O)cc1` (stereo not given), “inactive”.
